Measured values published in PubChem BioAssay AID686979 (National Center for Advancing Translational Sciences (NCATS), 2013).
In all, about 420,000 compounds went through this assay and about 50,000 (12%) were called active. About 26% were inconclusive and are not listed. Calls come from the whole dose curve; as a rule, active = well fitted inhibition curve with a large enough effect; inconclusive = small, poorly fitted or top-dose-only effect; inactive = flat fitted curve, though single readings scatter. Shown is part of a subset that was picked to be rich in actives. Where a call stands in place of a potency, no number is given.

assay: qHTS for Inhibitors of human tyrosyl-DNA phosphodiesterase 1 (TDP1): qHTS in cells in presence of CPT; conditions: chicken DT40 Tdp1-/-;hTDP1 cells + 20 nM CPT, ATP luminescence, 48 h; series mostly up to 46.2 µM; note: nearly all actives have a fitted effect of over 55% in size
Summary of the method: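 Cell growth measured by CellTiter-Glo luminescence after a minimum 48 h, 37 C compound exposure with 20 nM CPT in Tdp1-knockout DT40 cells stably expressing hTDP1, seeded 400/well; qHTS titration format.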
Potency is the fitted concentration of half-maximal effect.

Row | SMILES | Potency
1 | Cc1ccc(NC(=O)CC2S/C(=N/N=C3\CCCc4ccccc43)NC2=O)cc1 (stereo not drawn) | inactive
2 | CN1CCC[C@@H]1CCO[C@](C)(c1ccccc1)c1ccc(Cl)cc1 | 21.1 µM (active)
3 | COc1ccccc1NC(=O)[C@H](COCc1ccccc1)NC(=O)OC(C)(C)C | 23.1 µM (active)
4 | COCC(=O)N=Nc1c(O)[nH]c2ccccc12 | inactive
5 | Cc1cc(NS(=O)(=O)c2ccc(NC(=O)c3cccc(OC(F)F)c3)cc2)nc(C)n1 | inactive
6 | O=C(NCc1ccco1)C(c1ccncc1)N(C(=O)Cn1nnc2ccccc21)c1ccccc1 (stereo not drawn) | inactive
7 | O=c1oc2ccccc2cc1-c1cn(-c2ccccc2)c(=S)[nH]1 | 2.59 µM (active)
8 | Cc1cc(C)cc(NS(=O)(=O)c2ccc3[nH]cc(C(=O)N4CCCCC4)c(=O)c3c2)c1 | inactive
9 | Cc1c(NC(=O)C(C)OC(=O)c2cc3c4ccccc4n(C)c3s2)c(=O)n(-c2ccccc2)n1C (stereo not drawn) | inactive
10 | Cc1ccc(C)c(NC(=O)COC(=O)CSc2ccccc2)c1 | inactive
11 | CCCC(=O)N1CCN(c2nc3c(OC)ccc(C)c3s2)CC1 | inactive
12 | CCN(CC)C(=O)c1sc(NC(=O)c2ccco2)c(C#N)c1C | inactive
13 | c1ccc(Cc2cc[n+](Cc3ccccc3)cc2)cc1 | 23.1 µM (active)
14 | CC1CCCN(S(=O)(=O)c2ccc(C(=O)Nc3nnc(-c4ccncc4)o3)cc2)C1 (stereo not drawn) | 11.6 µM (active)
15 | COc1cccc(NC(=O)N(C)C[C@@H]2Oc3ncc(Br)cc3C(=O)N([C@@H](C)CO)C[C@H]2C)c1 | inactive
16 | COc1cccc(S(=O)(=O)NCc2ccc(C(=O)NCc3ccccn3)cc2)c1 | 0.92 µM (active)
17 | COc1ccc(NC(=O)c2ccccc2CC[N+](=O)[O-])cc1 | inactive
18 | CCc1cccc(NC(=O)c2cc(-c3ccccc3)n[nH]2)c1 | inactive
19 | CCN(C(=O)COC(=O)c1ccccc1O)c1cccc2ccccc12 | inactive
20 | COc1ccc(-c2nc3sc(CCNC(=O)C(C)(C)C)c(C)n3n2)cc1 | 29.1 µM (active)
21 | O=C1CCC(=O)N1CCC(=O)N(C(=O)NC1CCCCC1)C1CCCCC1 | inactive
22 | Nc1nonc1-n1nnc(C(=O)N/N=C/c2cc(Br)ccc2O)c1CSC1=NCCS1 | 5.8 µM (active)
23 | Nc1ccccc1SC(C[N+](=O)[O-])c1ccccc1 (stereo not drawn) | 4.11 µM (active)
24 | Cc1cc(C(F)(F)F)nc(SCC(=O)Nc2nccs2)n1 | inactive
25 | CCCc1cc(=O)[nH]c(SCC(=O)c2c(N)n(CC(C)C)c(=O)n(C)c2=O)n1 | 7.31 µM (active)
26 | CCNC(=O)N1c2ccccc2Sc2ccccc21 | inactive

Row | SMILES | Potency
27 | N#Cc1ccc(S(=O)(=O)NCC(=O)OCC(=O)NCCc2ccccc2)cc1 | inactive
28 | COn1c(=O)c(=O)n(OC)c2ccccc21 | inactive
29 | COc1cccc(CNC(=O)CN2C(=O)CCc3cc(S(=O)(=O)N4CCOCC4)ccc32)c1 | inactive
30 | CCc1ccc(CNC(=O)c2cc3cc4ccc(OC)cc4nc3o2)cc1 | inactive
31 | CC(=O)c1cnc(SCCN2C(=O)c3ccccc3C2=O)nc1C | inactive
32 | COc1ccc(-n2cc(CNC3CCOCC3)c(-c3cccc(F)c3)n2)cc1 | 20.6 µM (active)
33 | COc1ccc(CC(=O)NC(C)CCc2ccccc2)cc1 (stereo not drawn) | inactive
34 | CCOC(=O)N1CCN(C(=O)C(C)NC(=O)c2ccco2)CC1 (stereo not drawn) | inactive
35 | CC(CCc1ccccc1)NCC(O)c1cccc([N+](=O)[O-])c1 (stereo not drawn) | inactive
36 | CC(C)c1nnc(NC(=O)C2CC(=O)N(CCc3ccc(F)cc3)C2)s1 (stereo not drawn) | inactive
37 | CCOc1ccccc1C(=O)NCCCn1ccnc1 | inactive
38 | COc1ccc(CC(=O)Nc2nnc3n2CCS3)cc1OC | inactive
39 | COc1ccc(NC(=O)c2cc(=O)[nH]c3ccccc23)cc1S(=O)(=O)N1CCOCC1 | inactive
40 | CCCNC(=O)CCc1c(C)nc2c(c(C)nn2-c2ccccc2)c1C | inactive
41 | Cc1ccc2c(c1)N(CCCC(=O)NCc1cccnc1)C(=O)CO2 | inactive
42 | CC(C)(C)NC(=O)CN1CCC(NC(=O)C23CC4CC(CC(C4)C2)C3)CC1 | inactive
43 | CCOc1ccc(N2CC(C(=O)NCCN3C(=O)S/C(=C\c4cccnc4)C3=O)CC2=O)cc1 (stereo not drawn) | inactive
44 | CCCc1c(C(=O)N/N=C(\C)CCc2ccc(OC)cc2)nnn1-c1nonc1N | inactive
45 | CCOc1ccc(S(=O)(=O)NCCC(=O)N2CCCCCCC2)cc1 | inactive
46 | CCCc1[nH]nc2c1C(c1ccc(OC(=O)c3ccco3)cc1)C(C#N)=C(N)O2 (stereo not drawn) | inactive
47 | CCOc1ccc(NC(=O)C/C(C)=N/NC(=O)Cc2cccs2)cc1 | inactive
48 | COCCNC(=O)C1(C)CCCN(Cc2cccc(F)c2)C1 (stereo not drawn) | inactive
49 | COc1cc(-c2noc(C3CCCN(S(=O)(=O)c4cccc(Cl)c4)C3)n2)cc(OC)c1OC (stereo not drawn) | 12.6 µM (active)
50 | CCCNC(=O)C1(C)CCCN(Cc2c(C)nn(-c3ccccc3)c2C)C1 (stereo not drawn) | inactive
51 | O=C1CCN(C(=S)NCCc2ccccc2)CC1 | inactive
52 | COC(=O)c1ccc(C2CC(=O)Nc3cc(OC)c(OC)cc32)cc1 (stereo not drawn) | inactive

Row | SMILES | Potency
53 | Cc1ccc(CNC(=O)CCc2c(C)nc3nc(CNC(=O)OC(C)(C)C)nn3c2C)cc1 | inactive
54 | COc1ccccc1C1C(C(=O)N2CCCCC2)=C(C)Nc2nc3ccccc3n21 (stereo not drawn) | inactive
55 | COc1cccc(-c2nc(CS(=O)(=O)CC(=O)N3CCN(c4cc(C)ccc4C)CC3)c(C)o2)c1 | 3.26 µM (active)
56 | O=C(NCCN1CCOC1=O)C1CCC(=O)N(CCc2ccc(Cl)cc2)C1 (stereo not drawn) | inactive
57 | Cc1ccc2nc(COc3ccc(NC(=O)COc4ccccc4F)cc3)cc(=O)n2c1 | inactive
58 | Nc1nc(O)c(CC(=O)O)s1 | inactive
59 | COc1ccc(Cn2ccn(CC(=O)Nc3cc(C)ccc3C)c(=O)c2=O)cc1 | inactive
60 | COc1cccc(Cn2c(=O)c(-c3ccccc3)nc3cnc(OC)nc32)c1 | inactive
61 | CCOC(=O)C1CCN(C(=O)COc2cc(C)c(Br)c(C)c2)CC1 | inactive
62 | COc1cc(C(O)c2nc(-c3cccc(C(=O)O)c3)cs2)ccc1F (stereo not drawn) | inactive
63 | Cc1cc(C)nc(NS(=O)(=O)c2ccc(N3C(=O)C4CCCCC4C3=O)cc2)n1 (stereo not drawn) | inactive
64 | O=C(NCc1ccccn1)C1CCN(S(=O)(=O)c2ccc(Br)cc2)CC1 | inactive
65 | Fc1ccccc1N=C1Nc2cccc3cccc1c23 | inactive
66 | Clc1ccc(C2CC(c3cccs3)n3ncnc3N2)cc1Cl (stereo not drawn) | inactive
67 | COCCn1c(CCC(=O)Nc2cc(C)ccc2C)nc2cccnc21 | inactive
68 | CCOC(=O)c1ccc(COC(=O)CCc2nc(-c3ccccc3)c(-c3ccccc3)o2)cc1 | inactive
69 | COC(=O)CCc1sc(Nc2ccc(Br)cc2)nc1-c1ccc(OC)cc1 | 23.1 µM (active)
70 | CCOC(=O)CSc1nnc(NC(=O)C2CC(=O)N(c3ccc(F)cc3)C2)s1 (stereo not drawn) | inactive
71 | COc1ccc(S(=O)(=O)NCC(=O)NCc2cc(=O)n(C)c(=O)n2C)cc1F | inactive
72 | COc1ccc(OC)c(C(c2nnnn2C(C)(C)C)N2CCc3ccccc3C2)c1 (stereo not drawn) | 20.6 µM (active)
73 | CC(C)CN1CCC1(C)C(=O)Nc1ccc(OC(F)F)cc1 (stereo not drawn) | inactive
74 | CCOc1cc(NC(=O)c2ccco2)c(OCC)cc1NC(=O)COc1ccccc1 | 4.11 µM (active)
75 | O=C(CN1C(=O)NC2(CCOc3ccccc32)C1=O)NCc1ccc(F)cc1 (stereo not drawn) | inactive
76 | CN(C)CCNC(=O)c1ccc(Cl)c2cc3ccccc3nc12 | 0.164 µM (active)
77 | CC(C)c1ccc(NC(=S)NC2CC3C=CC2C3)cc1 (stereo not drawn) | 14.6 µM (active)
78 | C[C@H](CO)N1C[C@H](C)[C@H](CN(C)C(=O)c2ccncc2)OCc2ccccc2-c2c(n(C)c3ccccc23)C1=O | inactive

Row | SMILES | Potency
79 | O=C(CCn1nnc2ccccc21)OCC(=O)c1ccc([N+](=O)[O-])cc1 | inactive
80 | CC(=O)N/C(=C/c1ccc(Cl)cc1)C(=O)NCCc1c[nH]c2ccccc12 | inactive
81 | Cc1ccsc1CN(C(=O)c1oc2ccc(Br)cc2c1C)C1CCS(=O)(=O)C1 (stereo not drawn) | 9.2 µM (active)
82 | CO[C@@H]1[C@@H](OC(N)=O)[C@@H](O)C(Oc2ccc3c(O)c(NC(=O)c4ccc(O)c(CC=C(C)C)c4)c(=O)oc3c2C)OC1(C)C (stereo partly drawn) | inactive
83 | CN(C1CCS(=O)(=O)C1)S(=O)(=O)c1ccc2ccccc2c1 (stereo not drawn) | inactive
84 | O=C(Nc1ccc([N+](=O)[O-])cc1)OCCc1ccccn1 | inactive
85 | Cc1ccc(S(=O)(=O)N2CCCCC2)cc1NC(=O)CCNC(=O)c1ccccc1 | inactive
86 | COc1ccc(CCNc2nc3ccc(C)cc3n3cnnc23)cc1OC | 14.6 µM (active)
87 | CC(=O)Nc1ccc(S(=O)(=O)Nc2ccc(N3CCCCC3)cc2)cc1 | 4.61 µM (active)
88 | Cc1cccc(NS(=O)(=O)c2ccc([N+](=O)[O-])cc2)n1 | inactive
89 | CC(C)c1cc(Cn2c3ccccc3c(=O)n2C(C)Cn2cc(C3CC3)nn2)on1 (stereo not drawn) | inactive
90 | CCOC(=O)c1cccc(NS(=O)(=O)c2cn(C)c(C)n2)c1 | inactive
91 | CCOC(=O)C1(CCOc2ccccc2)CCN(C(=O)c2cncs2)CC1 | inactive
92 | CCOC(=O)C1CCN(Cc2nnc(-c3cccc(Br)c3)o2)CC1 | inactive
93 | CSc1ccc(CN2CCC2(C)C(=O)NCc2ccccc2Br)cc1 (stereo not drawn) | 18.4 µM (active)
94 | CC(=O)Cc1nsc(NC(=O)c2ccc(Cl)cc2Cl)n1 | inactive
95 | Cc1ccc(Sc2ccncc2S(N)(=O)=O)cc1 | inactive
96 | O=C(Nc1nnc(S(=O)(=O)N2CCOCC2)s1)c1cccc(Br)c1 | inactive
97 | CCOc1ccccc1CNC(=O)c1ccc2c(c1)nc1n2CCC(C)C1 (stereo not drawn) | inactive
98 | CCC(C)(C)C1CCC(=NNC(=O)c2ccc(Br)o2)CC1 (stereo not drawn) | inactive
99 | COC(=O)CSc1snnc1-c1ccc(Cl)c(Cl)c1 | inactive
100 | Cn1cccc1/C=N/NC(=O)CNc1cccc2ccccc12 | inactive
101 | COc1ccc(CC(NC(C)=O)C(=O)N2CCN(C(=O)Nc3cccc(Cl)c3)CC2)cc1OC (stereo not drawn) | inactive
102 | Clc1ccc(CSc2nnc3c(n2)[nH]c2ccccc23)cc1 | inactive
103 | CSCCC(NS(=O)(=O)c1ccc2c(c1)oc(=O)n2C)C(=O)NCc1ccccc1 (stereo not drawn) | inactive
